Assay [1] is described as follows: qHTS assay to identify small molecule agonists of the androgen receptor (AR) signaling pathway in the presence of an antagonist - cell viability counter screen (AID 1259379).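 Also: MDA-kb2 human breast cancer cells carrying an MMTV luciferase reporter; series mostly up to about 92 µM; nearly all actives have a fitted effect of over 25% in size.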 The gist of the method:
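In MDA-kb2 cells (human breast carcinoma, MMTV-luciferase), compounds at 15 concentrations plus 3.0uM nilutamide; 16 hr, 37C, 0% CO2; CellTiter-Fluor fluorescence read for viability.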
For orientation: qHTS replaces the single test concentration by a dilution series.

A short description of assay [2]: qHTS assay to identify small molecule agonists of the estrogen receptor beta (ER-beta) signaling pathway - cell viability counter screen (AID 1259380). Also: nearly all actives have a fitted effect of over 30% in size. The gist of the method: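 Viability of ER-beta-UAS-bla HEK293T cells was determined by CellTiter-Glo luminescence following 16 hr treatment with test compounds at 37C.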
The nature of assay [3]: qHTS assay to identify small molecule antagonists of the estrogen receptor beta (ER-beta) signaling pathway - cell viability counter screen (AID 1259382).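 Also: HEK293T cells carrying ER-beta-UAS-bla reporter stimulated with estradiol; series mostly up to about 92 µM; nearly all actives have a fitted effect of over 55% in size.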 The gist of the method: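 Tox21 10K library tested in qHTS format on ER-beta-bla HEK293T cells stimulated with 1nM E2; 16 hr treatment at 37C. Same-well CellTiter-Glo luminescence served as the cell viability measure.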

Assay [4] is described as follows: qHTS assay to identify small molecule agonists or antagonists of the thyroid stimulating hormone receptor (TSHR) signaling pathway - wild type cell line counter screen (AID 1259384; calls by dose curve). The gist of the method: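 Counter screen in untransfected Hek293: compounds (15-point titration, triplicate) plus phosphodiesterase inhibitor Ro20-1724 added after 18 h plating; 30 min RT. Intracellular cAMP via competitive d2/cryptate immunoassay, 1 h incubation.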

For assay [5], the target named is Thyrotropin receptor (Homo sapiens) (UniProt P16473). Description: qHTS assay to identify small molecule antagonists of the thyroid stimulating hormone receptor (TSHR) signaling pathway (AID 1259385; calls by dose curve; also: nearly all actives have a fitted effect of over 20% in size). The gist of the method: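 Antagonist mode: compound-treated TSHR-expressing HEK293 cells were stimulated with 1.5 ng/mL TSH (final) in presence of Ro20-1724 for 30 min at RT. HTRF cAMP detection after 1 h; each compound tested at 15 concentrations, triplicate.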
Chain of Thyrotropin receptor (Homo sapiens) (P16473 whole entry, looked up): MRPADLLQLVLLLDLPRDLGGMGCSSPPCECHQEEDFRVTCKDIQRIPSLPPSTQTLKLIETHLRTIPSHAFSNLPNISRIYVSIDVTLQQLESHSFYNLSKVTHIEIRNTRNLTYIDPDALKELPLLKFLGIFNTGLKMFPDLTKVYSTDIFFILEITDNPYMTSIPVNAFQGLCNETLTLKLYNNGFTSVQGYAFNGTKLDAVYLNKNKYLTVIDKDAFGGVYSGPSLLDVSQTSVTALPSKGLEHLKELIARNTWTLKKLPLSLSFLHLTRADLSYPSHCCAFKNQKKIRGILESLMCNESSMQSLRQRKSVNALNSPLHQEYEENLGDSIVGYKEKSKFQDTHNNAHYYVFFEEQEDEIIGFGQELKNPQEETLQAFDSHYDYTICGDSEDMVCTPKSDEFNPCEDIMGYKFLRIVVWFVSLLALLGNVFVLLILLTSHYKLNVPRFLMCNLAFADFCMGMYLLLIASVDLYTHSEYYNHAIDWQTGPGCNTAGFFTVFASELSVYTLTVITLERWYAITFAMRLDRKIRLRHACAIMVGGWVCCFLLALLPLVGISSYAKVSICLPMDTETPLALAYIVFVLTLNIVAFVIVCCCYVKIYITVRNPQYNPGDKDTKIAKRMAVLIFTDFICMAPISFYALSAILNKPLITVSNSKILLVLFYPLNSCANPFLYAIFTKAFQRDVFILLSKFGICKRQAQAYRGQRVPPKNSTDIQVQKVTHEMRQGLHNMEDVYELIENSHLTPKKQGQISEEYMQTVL

Assay [6] is described as follows: qHTS assay to identify small molecule agonists of the estrogen receptor alpha (ER-alpha) signaling pathway in the presence of an antagonist - cell viability counter screen (AID 1259386).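 Also: series mostly up to about 92 µM; cells exposed to compounds for 22 h at 37 °C before the viability read; nearly all actives have a fitted effect of over 30% in size.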 In outline: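 Fluorescent CellTiter-Fluor viability signal from VM7Luc4E2 cells, with the reagent added during the final hour of a 22hr compound exposure at 37C in the presence of 10.0nM ICI-182,780.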

The target in assay [7] is Progesterone receptor (Homo sapiens) (UniProt P06401). Description: qHTS assay to identify small molecule agonists of the progesterone receptor (PR) signaling pathway (AID 1346784; calls by dose curve; also: nearly all actives have a fitted effect of over 30% in size; also: potency is read from the fitted curve at half-maximal effect). In outline:
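Fluorescence from LiveBLAzer B/G FRET substrate cleavage (2 hr, RT) reported PR activation in PR-UAS-bla HEK 293T cells treated 16 hr at 37C/5% CO2 with compounds; medium contained 2% charcoal-stripped FBS.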

For assay [8] the target is unchanged. Nature of the assay: qHTS assay to identify small molecule antagonists of the progesterone receptor (PR) signaling pathway (AID 1346795; active = well fitted inhibition curve with a large enough effect in the signal ratio in the repeat runs, not every such curve was filed as active; the % refers to the signal ratio). In outline:
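Fluorescence intensity measured 2 hr after adding beta-lactamase FRET substrate to PR-UAS-bla HEK293T cells that had been co-treated 16 hr with compound and 1 nM R5020 (final concentration) in 2% charcoal-stripped FBS.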

Assay [9] is described as follows: qHTS assay to identify small molecule antagonists of the progesterone receptor (PR) signaling pathway - cell viability counter screen (AID 1346798). Also: series mostly up to about 92 µM; nearly all actives have a fitted effect of over 50% in size. In outline: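 CellTiter-Glo luminescence; PR-UAS-bla HEK293T, 3,000 cells/well; compound + R5020, 16 hr, 37C/5% CO2; 30 min RT before read.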
A short description of assay [10]: qHTS assay to identify small molecule agonists of the progesterone receptor (PR) signaling pathway - cell viability counter screen (AID 1346799; calls by dose curve; also: nearly all actives have a fitted effect of over 45% in size). In outline:
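In parallel with the beta-lactamase readout, cytotoxicity toward PR-UAS-bla HEK293T cells was measured by CellTiter-Glo luminescence following 16 hr compound incubation in 2% charcoal-stripped FBS medium.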

A short description of assay [11]: qHTS assay to identify small molecule antagonists of the TGF-beta/Smad signaling pathway - cell viability counter screen (AID 1346824). Also: nearly all actives have a fitted effect of over 50% in size. In outline: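 Cytotoxicity counter-screen run in the same wells as the beta-lactamase Smad reporter read: CellTiter-Glo luminescence after 30 min at room temperature. HEK 293T SBE-bla cells had 5 hr compound exposure at 37 C with TGF-beta1 (0.25 ng/mL stock).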

Assay [12] in a line: qHTS assay to identify small molecule agonists of the TGF-beta/Smad signaling pathway (AID 1346859; active = well fitted activation curve with a large enough effect in the signal ratio in the repeat runs, not every such curve was filed as active; the % refers to the signal ratio; also: series mostly up to about 77 µM). The gist of the method: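 After overnight seeding, SBE-bla HEK 293T cells are dosed with compounds in DMSO and kept 5 hr at 37 C, 5% CO2. LiveBLAzer-type FRET substrate is then applied for 2 hr at room temperature.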
The target in assay [13] is Thyrotropin-releasing hormone receptor (Homo sapiens) (UniProt P34981). Description: qHTS assay to identify small molecule antagonists of the thyrotropin-releasing hormone receptor (TRHR) signaling pathway (AID 1346877; active = well fitted inhibition curve with a large enough effect in the repeat runs, not every such curve was filed as active; also: series mostly up to about 51 µM). In outline:
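In this cell-based calcium flux format, HEK293 cells expressing TRHR received test compound for 5 min before the agonist TRH (1 nM final). Dye loading lasted 2 h at 37 °C.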

Assay [14] shares this target. Nature of the assay: qHTS assay to identify small molecule agonists of the thyrotropin-releasing hormone receptor (TRHR) signaling pathway (AID 1346891; calls by dose curve; also: series mostly up to about 58 µM). In outline:
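Compounds were tested as agonists at 15 concentrations, in triplicate, on TRHR-Hek293 cells; calcium-sensitive dye fluorescence was recorded for 3 min following addition.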

Assay [15] can be described thus: Human pregnane X receptor (PXR) small molecule agonists, qHTS cell viability counter screen (AID 1346977). Also: nearly all actives have a fitted effect of over 50% in size. The gist of the method: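 Viability counter screen: CellTiter-Fluor signal in PXR-Luc HepG2 cells, 24hr compound exposure, 37C, 5% CO2.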
For assay [16], the target named is Estrogen receptor (Homo sapiens) (UniProt P03372). Description: qHTS assay to identify small molecule agonists of the estrogen receptor alpha (ER-alpha) signaling pathway in the presence of an antagonist (AID 1259383; calls by dose curve; also: top concentration of the series differs between compounds; nearly all actives have a fitted effect of over 15% in size). In outline: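 In VM7Luc4E2 cells, 4,000 per well, compounds at 15 concentrations were co-incubated 22hr at 37C with 10.0nM final ICI-182,780. Luminescence from the stably transfected 4×ERE-luciferase reporter was recorded 30min after ONE-Glo addition.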
Chain of Estrogen receptor (Homo sapiens) (P03372 whole entry, looked up): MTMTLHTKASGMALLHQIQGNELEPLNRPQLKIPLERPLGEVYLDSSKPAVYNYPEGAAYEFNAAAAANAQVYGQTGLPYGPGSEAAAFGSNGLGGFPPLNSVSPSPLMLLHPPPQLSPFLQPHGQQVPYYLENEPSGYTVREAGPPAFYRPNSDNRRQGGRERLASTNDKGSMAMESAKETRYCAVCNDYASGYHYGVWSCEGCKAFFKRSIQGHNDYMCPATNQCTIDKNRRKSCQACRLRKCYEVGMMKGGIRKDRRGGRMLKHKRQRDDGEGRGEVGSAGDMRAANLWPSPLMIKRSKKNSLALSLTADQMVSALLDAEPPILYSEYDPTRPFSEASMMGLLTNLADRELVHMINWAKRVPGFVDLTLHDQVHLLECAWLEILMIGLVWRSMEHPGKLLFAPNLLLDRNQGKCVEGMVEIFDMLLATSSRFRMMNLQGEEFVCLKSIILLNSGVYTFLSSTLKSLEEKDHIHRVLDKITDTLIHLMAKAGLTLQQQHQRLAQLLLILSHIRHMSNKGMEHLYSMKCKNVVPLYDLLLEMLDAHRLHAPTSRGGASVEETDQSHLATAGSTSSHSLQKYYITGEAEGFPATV

Assay [17] can be described thus: qHTS assay to identify small molecule agonists of the TGF-beta/Smad signaling pathway - cell viability counter screen (AID 1346829). Also: top concentration of the series differs between compounds; nearly all actives have a fitted effect of over 45% in size. The gist of the method: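 CellTiter-Glo luminescence readout; SBE-bla HEK 293T cells, overnight plating, compound 5 hr at 37 C/5% CO2, then bla substrate 2 hr RT, then CellTiter-Glo 30 min RT.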

Our source for the Potency and outcome values is PubChem BioAssay (Tox21).

Unmarked numbers belong to inactive results. Inconclusive results are not listed. The source made the active and inactive calls. Unless noted, calls follow the shape of the dose curve; as a rule, active = well fitted curve in the direction sought with a large enough effect in the repeat runs; inconclusive = weak or mixed curves; inactive = no such curve, though single readings can be large; an effect the other way counts as inactive or inconclusive.

Chain of Thyrotropin-releasing hormone receptor (Homo sapiens) (P34981 whole entry, looked up): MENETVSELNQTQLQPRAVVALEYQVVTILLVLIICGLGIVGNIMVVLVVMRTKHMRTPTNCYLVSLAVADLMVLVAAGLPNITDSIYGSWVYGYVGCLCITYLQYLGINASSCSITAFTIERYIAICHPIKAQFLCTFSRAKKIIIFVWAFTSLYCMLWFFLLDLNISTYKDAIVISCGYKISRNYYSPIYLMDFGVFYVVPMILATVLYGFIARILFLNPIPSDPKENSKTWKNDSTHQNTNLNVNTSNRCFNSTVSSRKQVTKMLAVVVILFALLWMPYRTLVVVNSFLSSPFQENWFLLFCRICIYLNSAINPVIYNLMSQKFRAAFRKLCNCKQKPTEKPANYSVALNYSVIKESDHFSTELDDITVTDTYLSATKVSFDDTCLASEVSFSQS
Chain of Progesterone receptor (Homo sapiens) (P06401 whole entry, looked up): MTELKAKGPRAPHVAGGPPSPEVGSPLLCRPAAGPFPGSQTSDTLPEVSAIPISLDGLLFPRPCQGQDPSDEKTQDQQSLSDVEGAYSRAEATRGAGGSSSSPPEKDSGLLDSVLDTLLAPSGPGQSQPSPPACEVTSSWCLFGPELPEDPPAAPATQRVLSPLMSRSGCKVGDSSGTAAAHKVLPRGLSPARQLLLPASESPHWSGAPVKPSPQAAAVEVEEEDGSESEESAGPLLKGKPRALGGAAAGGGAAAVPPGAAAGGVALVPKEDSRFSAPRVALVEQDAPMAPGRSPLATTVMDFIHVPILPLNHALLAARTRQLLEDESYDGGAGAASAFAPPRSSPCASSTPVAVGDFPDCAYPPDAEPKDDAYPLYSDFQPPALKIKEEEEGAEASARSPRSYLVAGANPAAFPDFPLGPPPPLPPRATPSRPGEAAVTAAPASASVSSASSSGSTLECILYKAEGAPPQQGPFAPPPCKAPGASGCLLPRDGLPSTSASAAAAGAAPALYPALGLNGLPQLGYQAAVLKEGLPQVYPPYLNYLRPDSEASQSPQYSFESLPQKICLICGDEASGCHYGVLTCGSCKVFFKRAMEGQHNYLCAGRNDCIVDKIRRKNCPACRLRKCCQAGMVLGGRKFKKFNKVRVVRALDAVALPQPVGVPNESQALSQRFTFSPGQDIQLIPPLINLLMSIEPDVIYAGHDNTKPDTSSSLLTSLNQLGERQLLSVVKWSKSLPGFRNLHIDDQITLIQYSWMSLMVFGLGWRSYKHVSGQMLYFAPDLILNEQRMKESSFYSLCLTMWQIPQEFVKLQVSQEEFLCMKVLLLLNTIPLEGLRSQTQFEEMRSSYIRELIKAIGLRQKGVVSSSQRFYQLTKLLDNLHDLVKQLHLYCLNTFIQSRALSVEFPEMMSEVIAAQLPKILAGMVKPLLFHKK

For `Cc1ccccc1N=C(N)N=C(N)N`, the Potency entry in [1], in assay [2], in assay [6], in assay [7], in [8] and in assay [9] was “inactive” throughout. The Potency entry in [10], in assay [14] and in assay [15] was “inactive” throughout. Further, the outcome in assay [3], in [4], in assay [5], in assay [11], in [12] and in [13] was inactive.

Consider `C[N+]1(C)CCCC(OC(=O)C(O)(c2ccccc2)c2ccccc2)C1` (centres undefined), for which the Potency result in assay [1], in [2], in assay [6], in assay [8], in assay [9] and in [10] was “inactive” each time. Moreover, in assay [15], the Potency result was “inactive”. For the same molecule, the result in assay [3], in assay [16], in [11], in [17] and in [12] was inactive. Also, the Potency in assay [7] was 15 µM (active).

With `CC(=O)c1cnccn1`, the Potency result in assay [1], in assay [2], in [6], in assay [7], in assay [8] and in assay [9] was “inactive” each time. The Potency result in [10], in assay [14] and in [15] was “inactive” throughout. Further, the call in assay [3], in [16], in [4], in assay [5], in assay [11] and in assay [17] was inactive. Also, the molecule was called inactive in [12] and in assay [13].

In the case of `O=C(O)CNC(=O)c1ccc(CO)o1`, the Potency entry in [1], in assay [2], in assay [6], in assay [7], in assay [9] and in assay [10] was “inactive” in each case. For the same molecule, the Potency entry in assay [14] and in assay [15] was “inactive” throughout. Moreover, the call in assay [3], in [16], in [11], in assay [17], in assay [12] and in [13] was inactive.

For the molecule `CC/C=C\CCOC(C)OCC` (centres undefined), the Potency result in assay [1], in assay [2], in assay [6], in assay [7], in [8] and in [9] was “inactive” throughout. Moreover, the Potency result in assay [10], in assay [14] and in assay [15] was “inactive” throughout. Also, the molecule was called inactive in assay [3], in assay [16], in [5], in [11], in assay [17] and in [12]. Moreover, in assay [13], the molecule was called inactive.

With `NC(=O)N[C@@H](CCC(=O)O)C(=O)O`, the Potency entry in assay [1], in assay [2], in assay [6], in [7], in [9] and in [10] was “inactive” throughout. In [15], the Potency result is “inactive”. In addition, the result in [3], in assay [4], in assay [5], in [11] and in assay [12] was inactive.

`CN(C)CCN(C)CCN(C)C`: the Potency entry in [1], in [2], in assay [6], in [7], in [8] and in assay [9] was “inactive” in each case. The Potency entry in assay [10], in [14] and in assay [15] was “inactive” each time. Also, the result in [3], in assay [16], in assay [4], in [11] and in assay [13] was inactive.

On to `C[C@H]1C[C@H]2[C@@H]3CCC4=CC(=O)C=C[C@]4(C)[C@H]3C(=O)C[C@]2(C)[C@@]1(O)C(=O)CO`, for which the Potency entry in [1], in assay [2], in assay [7], in assay [8], in assay [9] and in assay [14] was “inactive” throughout. Besides, the Potency result in assay [15] was “inactive”. Also, the result in assay [3], in assay [16], in [4], in [5], in assay [11] and in [17] was inactive. For the same molecule, the outcome in assay [12] and in assay [13] was inactive.

In the case of `Nc1ccn([C@@H]2O[C@H](CO)[C@@H](O)[C@@H]2O)c(=O)n1`, the Potency entry in [1], in [2], in [7], in [8], in [10] and in [14] was “inactive” throughout. For the same molecule, in [15], the Potency result is “inactive”. Moreover, the call in [3], in [16], in assay [11], in [17], in assay [12] and in assay [13] was inactive.
